NPC1 promoter act = activates the NPC1 promoter. Huh7 NPC1 promoter luciferase reporter, 24 h. Potency, µM (doses to about 9.22 µM), without a hit: top-dose activation, hits mostly activators. 2.4% of 320,000 active. AID 485313; further: % of control where 0% means no effect; nearly all actives have a fitted effect of over 60% in size
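Readout is luciferase luminescence, reflecting NPC1 promoter activation in stably transfected Huh7 cells after 24 h compound exposure at 37 °C in reduced-serum medium with 10% FBS.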
Rab9 prom act = activates the Rab9 promoter. Huh7 Rab9 promoter-luciferase reporter, luminescence, 24 h. Potency, µM (highest dose often 9.22 µM), without a hit: at the highest dose activation, negative = inhibition, hits mostly activators. 2.8% of 320,000 active. AID 485297; further: % of control where 0% means no effect; nearly all actives have a fitted effect of over 60% in size
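Measured in stably transfected Huh7 cells bearing a Rab9 promoter–luciferase construct: 24 h compound treatment at 37 °C, followed by luminescence detection.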
FLuc counter = inhibits or activates purified firefly luciferase, miR-21 counter-screen. P08659. purified FLuc, Km substrates, luminescence inhibition. Potency, µM (top dose mostly 57.5 µM), inactives show at the top dose activity change, negative = inhibition, most hits filed as inhibitors. 6.9% of 360,000 active. AID 588342;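 further: plate controls were vehicle for no effect and reference inhibitor for full effect; nearly all actives have a fitted effect of over 55% in size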
Target sequence (P08659 whole entry, looked up): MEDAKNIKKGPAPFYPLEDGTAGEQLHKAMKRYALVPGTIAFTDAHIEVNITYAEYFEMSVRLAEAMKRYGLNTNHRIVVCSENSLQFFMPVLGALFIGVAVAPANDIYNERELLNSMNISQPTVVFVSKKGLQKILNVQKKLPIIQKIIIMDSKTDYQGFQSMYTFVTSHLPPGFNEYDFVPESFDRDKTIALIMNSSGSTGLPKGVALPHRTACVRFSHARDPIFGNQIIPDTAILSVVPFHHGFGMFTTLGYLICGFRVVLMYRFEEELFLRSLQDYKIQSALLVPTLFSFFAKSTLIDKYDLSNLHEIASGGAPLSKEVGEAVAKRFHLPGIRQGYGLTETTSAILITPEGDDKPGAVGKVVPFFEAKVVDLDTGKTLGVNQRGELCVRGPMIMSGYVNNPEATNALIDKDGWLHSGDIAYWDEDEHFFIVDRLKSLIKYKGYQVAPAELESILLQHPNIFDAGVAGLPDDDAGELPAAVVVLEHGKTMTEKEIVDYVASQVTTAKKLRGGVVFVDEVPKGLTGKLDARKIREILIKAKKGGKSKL
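Biochemical qHTS of compounds, final roughly 60 µM downward over six points, against 10 nM purified firefly luciferase using Km concentrations of substrates (10 uM D-luciferin, 10 uM ATP) in Tris acetate pH 7.5 buffer; luminescence output.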
SMN2 splice up = SMN2 splice variant enhancement; HEK293 SMN2-luciferase splicing reporter, luminescence, 30-36 h; Potency, µM (doses to about 46.1 µM), for the others: top-dose activity change, positive = activation, usual class: activators; 2.8% of 210,000 active; AID 1458; further: % of control where 0% means no effect; nearly all actives have a fitted effect of over 55% in size
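HEK293 cells carry an SMN2 […]–luciferase reporter in which exon 7 inclusion puts luciferase in frame. Cells were plated 10-12 h before compound addition, then incubated 30-36 h at 37C. ONE-Glo luminescence was read; sodium butyrate at 4.5 mM final served as control.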
ELG1 genotox = genotoxicity induction in ELG1-luciferase HEK293T cells. AID 504466. Potency, µM (highest dose often 46 µM), without a hit: at the top dose activity change, positive = activation, most hits filed as activators. HEK293T ELG1-luciferase reporter, luminescence, 16 h. 1.3% of 330,000 active; further: % of control where 0% means no effect; nearly all actives have a fitted effect of over 60% in size
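After overnight (16 hr) compound treatment at 37 °C, ELG1-luciferase HEK293T cells were lysed with ONE-Glo; luminescence quantified 30 min later at room temperature.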
p53 reactivator = mutant p53 re-activation in reporter cells; H1299 p53-A138V BP100-luciferase reporter, luminescence, 24 h; Potency, µM (highest dose often 92.2 µM), for the others: at the highest dose activity change, positive = activation, usual class: activators; 0.063% of 320,000 active; AID 504706; further: % of control where 0% means no effect; nearly all actives have a fitted effect of over 45% in size
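p53-null H1299 cells stably carrying temperature-sensitive p53-A138V and a BP100-luciferase reporter were pinned with compounds (4-point, 1:5 series) and held 24 hrs at 37 deg C. Luminescence was read 10 min after detection reagent.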
Active calls of the source: *. Sampled rows, rich in hits. Any-hit rate of the full collection: about 7.4%. The call rests on the fitted dose curve; in most records, active means well fitted curve in the direction sought with a large enough effect; inconclusive means small, poorly fitted or top-dose-only effect, or another doubt; inactive means no such curve, though single readings can be large; an effect the other way counts as inactive or inconclusive. Potency means the concentration at half of the fitted maximal effect.

Screening Cc1cc(OCC(=O)N(C)C2CCCCC2)ccc1Cl returned NPC1 promoter act 0.35µM*, Rab9 prom act 0.63µM*, FLuc counter 2.7µM*, SMN2 splice up inconclusive, ELG1 genotox 26% and p53 reactivator inconclusive.
Screening COc1ccc2nc(NC3=NCCC3)sc2c1 returned NPC1 promoter act 3.5µM*, Rab9 prom act 3.2µM*, FLuc counter 12µM*, SMN2 splice up inconclusive, ELG1 genotox inconclusive and p53 reactivator 8%.
Screening Cc1ccc(CNC(=O)c2oc3c(c2C)-c2nn(Cc4ccc(Cl)cc4)cc2CC3)cc1 returned FLuc counter 7%.
For NC(=S)N/N=C/c1ccccc1OC(=O)/C=C/c1ccccc1 the results were NPC1 promoter act 2%, Rab9 prom act -16%, FLuc counter 27µM*, ELG1 genotox -3% and p53 reactivator 0%.
Screening O=C(O)c1ccc(N/N=C/c2ccc(-c3cccc(Cl)c3)o2)cc1 returned NPC1 promoter act 0.45µM*, Rab9 prom act 0.32µM*, FLuc counter 2.7µM*, ELG1 genotox inconclusive and p53 reactivator inconclusive.
Screening C=CCN1C(=O)/C(=C\C(C)=C\c2ccccc2)SC1=S returned NPC1 promoter act 14%, Rab9 prom act 1%, FLuc counter 8.5µM*, ELG1 genotox inconclusive and p53 reactivator 12%.
`O=C(Nc1ccc(Cl)c(Cl)c1)N1CCC(N2CCCCC2)CC1` gave NPC1 promoter act -4%, Rab9 prom act -3%, FLuc counter 2%, SMN2 splice up -1%, ELG1 genotox 3% and p53 reactivator -2%.
Screening CC(=O)CSc1nc2ccccc2o1 returned NPC1 promoter act 5%, Rab9 prom act 19%, FLuc counter -16%, SMN2 splice up 3%, ELG1 genotox inconclusive and p53 reactivator inconclusive.
`CCCCNC(=O)CSc1nc(N)c(C(=O)Nc2ccc(OC)cc2)s1` gave NPC1 promoter act 26%, Rab9 prom act 28%, FLuc counter 17µM*, ELG1 genotox 10% and p53 reactivator inconclusive.
CCCC(=O)N1CCN(c2nc3ccc(Br)cc3s2)CC1 was read as NPC1 promoter act 29%, Rab9 prom act inconclusive, FLuc counter 21µM*, ELG1 genotox 12% and p53 reactivator 3%.
For CC(=O)c1cccc(NC(=O)Nc2nc(C)cc(C)n2)c1 the results were NPC1 promoter act 6%, Rab9 prom act 4%, FLuc counter 1%, ELG1 genotox -4% and p53 reactivator -3%.
For CSc1nc2sc3c(c2c(=O)n1C)CCC3 the results were NPC1 promoter act 0%, Rab9 prom act -2%, FLuc counter -6% and ELG1 genotox 3%.
Cc1cccc(C(=O)Nc2cccc(OCc3cc(=O)n4cc(C)sc4n3)c2)c1 was read as FLuc counter -9% and SMN2 splice up -3%.
For CCOc1ccc(N=Nc2ccc(O)c3ncccc23)cc1 the results were NPC1 promoter act -13%, Rab9 prom act 1%, FLuc counter -13%, ELG1 genotox inconclusive and p53 reactivator 2%.
COc1cc(/C=N/Nc2ccc(Cl)c(C(=O)O)c2)ccc1OC(=O)c1ccc(F)cc1 was read as NPC1 promoter act 2.8µM*, Rab9 prom act inconclusive, FLuc counter inconclusive, ELG1 genotox inconclusive and p53 reactivator 14%.
Screening CN(C)CCN(Cc1ccccc1)S(=O)(=O)c1ccc(-c2cc(C(F)(F)F)on2)s1 returned FLuc counter -2%.
`CCCCC(=O)Nc1cc(C(=O)NCCc2ccccc2)ccc1Cl` gave NPC1 promoter act 2.2µM*, Rab9 prom act 2.5µM*, FLuc counter -4%, SMN2 splice up 7.9µM*, ELG1 genotox inconclusive and p53 reactivator 2%.
For CCOCC(=O)Nc1nc2ccc(C)cc2s1 the results were NPC1 promoter act inconclusive, Rab9 prom act 1.8µM*, FLuc counter 9.5µM*, SMN2 splice up 10µM*, ELG1 genotox inconclusive and p53 reactivator inconclusive.

Screens as filed in PubChem BioAssay.
